Among all 96,000 compounds or so, about 20,000 (21%) were called active. The list is a sample of the results. Values without a mark were called inactive.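 How the source made its calls: active means CYP2C19 inhibition above a set limit at 5 µM in the primary screen (cut at about 50% in these data); inactive means the rest.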
These compounds were tested against Cytochrome P450 2C19 (Homo sapiens) (UniProt P33261) (assay: blockers of cytochrome P450 2C19 activity – biochemical, luminescence, ADME assay, primary screen (AID 778;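 further: plate controls were negative control wells for no effect and 2.5 mM tranylcypromine positive control for full effect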)). Details: CYP2C19 Supersomes, luciferin-H EGE luminescence, 30 min; at 5 µM; hits give high values.
Sequence of Cytochrome P450 2C19 (Homo sapiens) (P33261 whole entry, looked up): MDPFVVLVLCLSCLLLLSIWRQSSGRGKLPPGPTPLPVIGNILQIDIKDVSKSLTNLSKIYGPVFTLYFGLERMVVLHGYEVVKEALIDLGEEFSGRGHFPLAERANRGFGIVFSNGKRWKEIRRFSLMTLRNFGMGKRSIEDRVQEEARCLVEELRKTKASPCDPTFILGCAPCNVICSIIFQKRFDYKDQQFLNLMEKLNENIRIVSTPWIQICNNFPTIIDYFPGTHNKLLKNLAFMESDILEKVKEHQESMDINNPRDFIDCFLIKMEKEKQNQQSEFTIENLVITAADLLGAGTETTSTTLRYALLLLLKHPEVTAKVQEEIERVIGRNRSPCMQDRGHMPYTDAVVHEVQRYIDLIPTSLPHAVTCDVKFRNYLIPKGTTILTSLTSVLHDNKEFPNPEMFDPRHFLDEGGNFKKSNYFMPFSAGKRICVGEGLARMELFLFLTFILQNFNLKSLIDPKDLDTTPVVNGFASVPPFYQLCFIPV

Compared with `CC(C)C(=O)Nc1c(C(=O)c2ccc(F)cc2)oc2ccccc12`, `O=C(NCc1ccccn1)Nc1ccc(F)cc1` is higher in inhibition: 7.5% for the first, 19.4% for the second.

Compared with `COC(CCN(C)C)(c1ccccc1)c1ccccc1`, `COc1ccc(CCNC(=O)CN(c2ccccc2)S(C)(=O)=O)cc1OC` is higher in inhibition: 1% for the first, 32.8% for the second.

First: O=C(OCC(=O)N1CCN(C(=O)c2ccco2)CC1)c1ccccc1Cc1ccccc1
Second: CCOC(=O)C1CCN(C(=O)Cn2cc(C#N)c3ccccc32)CC1
The inhibition of the first is higher: 24% for the first, 17% for the second.

First: COC(=O)c1ccc(C2NC(=O)NC(C)=C2C(=O)N(C)C)cc1 (stereo not given)
Second: CCOC(=O)COc1ccc(Cl)cc1C1NC(=O)NC(C)=C1C(C)=O (stereo not given)
The inhibition of the first is lower: -16.9% for the first, 35.2% for the second.

Going from `CCOC(=O)C1=NNC2(c3ccc(Cl)cc3)C(=O)N(c3cc(C)cc(C)c3)C(=O)C12` (stereo not given) to `COc1cc(Cl)cc(C2NC(=O)NC(C)=C2C(=O)NCc2ccccc2)c1O` (stereo not given), the inhibition falls from 34.9% to 1.5%.

Going from `COc1cc(OC)cc(C(=O)NC(=S)N2CCN(c3ccc(C(F)(F)F)cc3[N+](=O)[O-])CC2)c1` to `Cn1c(=O)n(C)c2cc(CNc3ccc(N4CCOCC4)c(C(=O)O)c3)ccc21`, the inhibition falls from 15.1% to -18.6%.

First: S=c1nccc(-c2cc(Cl)sc2Cl)[nH]1
Second: Cc1cc(C)n(-c2ccc(Cl)c(C(=O)O)n2)n1
The inhibition of the first is lower: -13.6% for the first, -6.9% for the second.

Going from `CC(=O)c1cccc(NC(=O)N2CCCC2C(=O)NCCC(C)C)c1` (stereo not given) to `CCCS(=O)(=O)N1CCC(C(=O)NCCc2ccc(OC)c(OC)c2)CC1`, the inhibition falls from 12.7% to -15.2%.

Compared with `CN(CCC#N)c1ncnc2scc(-c3ccccc3)c12`, `Cc1ccc(C(=O)C[n+]2cc(-c3ccccc3)n3c2CCCCC3)cc1` is lower in inhibition: 12.3% for the first, 0.5% for the second.

Going from `Cc1ccc(OCCCC(=O)Nc2ccc(N3CCOCC3)cc2)cc1` to `COc1ccc(OCC(=O)N2CCOCC2)cc1`, the inhibition rises from 13.8% to 27.3%.

Compared with `O=C(NCC12CC3CC(C1)CC(CNC(=O)N1CCCC1)(C3)C2)N1CCCC1`, `O=C(O)C1CCN1C1CCCCC1` (stereo not given) is lower in inhibition: -10% for the first, -17.6% for the second.

Compared with `COc1ccc(Cc2nnnn2CC(=O)O)cc1`, `CCOc1ccc2c(c1)cc(CN(C(=O)CC)C1CCCCC1)c1nnnn12` is higher in inhibition: 17.8% for the first, 32.5% for the second.

Compared with `Cn1c(CNC(=O)C(C)(C)C)nc2ccccc21`, `CCC(=O)NCCc1nc2ccccc2n1CC` is higher in inhibition: 21.1% for the first, 29.4% for the second.

Compared with `COc1cc(NS(=O)(=O)c2ccc(N/C=C(\C=O)c3nc4cc(Cl)ccc4o3)cc2)nc(OC)n1`, `COc1ccc(S(=O)(=O)NCc2ccc(C(=O)N(C)Cc3ccco3)cc2)cc1` is higher in inhibition: 4.7% for the first, 29.2% for the second.

Going from `Cc1ccnc(SCCn2c(Br)nc3c2c(=O)[nH]c(=O)n3C)n1` to `Cc1ccc2cc(CCNC(=O)c3ccc4c(c3)OCO4)c(=O)[nH]c2c1`, the inhibition rises from -4.9% to 4.5%.

First: CC(=O)c1sc(NC(=O)c2ccc(C)cc2)nc1C
Second: COC(=O)c1sccc1NC(=O)c1csc2c1CCCC2
The inhibition of the first is lower: 4.1% for the first, 4.9% for the second.

Going from `CC(C)CC(=O)N=C1SC2CS(=O)(=O)CC2N1CCc1ccccc1` (stereo not given) to `CC1=CC(C)(C)Nc2ccc(OC(=O)C(Cc3ccccc3)N3C(=O)C4CCCCC4C3=O)cc21` (stereo not given), the inhibition falls from 39.3% to 18.9%.

First: COc1ccc(NC(C)=O)cc1NC(=O)CN1CCN(c2ccccn2)CC1
Second: COc1ccc(C(=O)NCCc2ccc(S(N)(=O)=O)cc2)cc1OC
The inhibition of the first is lower: -7.2% for the first, -5.6% for the second.

Going from `COc1ccc(CCNc2ncnc3nc[nH]c23)cc1OC` to `CCS(=O)(=O)NCCc1ccc(OC)c(OC)c1`, the inhibition rises from 5.8% to 12.9%.

Compared with `CC(=O)Oc1ccc2c(C)c(CC(C)O)c(=O)oc2c1` (stereo not given), `O=C(Nc1cccc2ncccc12)C(Cl)(Cl)Cl` is lower in inhibition: 42.8% for the first, 6.6% for the second.

For `COCCOC(=O)C1=C(C)NC(=O)NC1c1ccc(Cl)cc1` (stereo not given), the inhibition was 94.4% (active).
In the case of `CCOC(=O)C1=C(C)NC(=O)N(C(C)=O)C1c1ccc(Cl)cc1` (stereo not given), the inhibition is reported as 87.9% (active).
For `Cc1cccc2nc(CNc3ccc(F)cc3)cn12`, the inhibition was 69.3% (active).
`Cc1ccc(OCCCC(=O)N2CCOCC2)c(C)c1` was tested, and the inhibition was 91.9% (active).
In the case of `CCOC(=O)C1CCN(C(=O)CC2C(=O)N(Cc3ccccc3)C(C)c3nc4ccccc4n32)CC1` (stereo not given), the inhibition is reported as 54% (active).
In the case of `CC(C)CCNC(=O)CC1C(=O)N(Cc2ccccc2)C(C)c2nc3ccccc3n21` (stereo not given), the inhibition is reported as 93.3% (active).
`COc1ccc(NC(C)=O)cc1NC(=O)CN1CCN(C2c3ccccc3-c3ccccc32)CC1` was tested, and the inhibition was 64.9% (active).
For `COc1ccc(CCNS(=O)(=O)c2ccc(Cl)s2)cc1OC`, the inhibition was 67.5% (active).
For `COc1ccc(CCNS(=O)(=O)c2ccc(C(=O)NCc3ccco3)cc2)cc1OC`, the inhibition was 56.7% (active).
`COc1ccc(CCNS(=O)(=O)c2ccc(F)cc2)cc1OC` was tested, and the inhibition was 93.2% (active).

From PubChem BioAssay AID778 (Sanford-Burnham Center for Chemical Genomics, 2007)
